{"source": "the supplement of paper PMC3334620", "note": "The full ranking holds about 33,000 sequences; the median of “E-score (-0.5 to 0.5)” is about -0.032, and the highest 2% start at about 0.36. The sample holds the highest values, similar sequences and a random draw of the others, so the mix is not that of the screen.", "data": [{"molecular_target": "T1, Sko1 (UniProt Q02100)", "T1 sequence": "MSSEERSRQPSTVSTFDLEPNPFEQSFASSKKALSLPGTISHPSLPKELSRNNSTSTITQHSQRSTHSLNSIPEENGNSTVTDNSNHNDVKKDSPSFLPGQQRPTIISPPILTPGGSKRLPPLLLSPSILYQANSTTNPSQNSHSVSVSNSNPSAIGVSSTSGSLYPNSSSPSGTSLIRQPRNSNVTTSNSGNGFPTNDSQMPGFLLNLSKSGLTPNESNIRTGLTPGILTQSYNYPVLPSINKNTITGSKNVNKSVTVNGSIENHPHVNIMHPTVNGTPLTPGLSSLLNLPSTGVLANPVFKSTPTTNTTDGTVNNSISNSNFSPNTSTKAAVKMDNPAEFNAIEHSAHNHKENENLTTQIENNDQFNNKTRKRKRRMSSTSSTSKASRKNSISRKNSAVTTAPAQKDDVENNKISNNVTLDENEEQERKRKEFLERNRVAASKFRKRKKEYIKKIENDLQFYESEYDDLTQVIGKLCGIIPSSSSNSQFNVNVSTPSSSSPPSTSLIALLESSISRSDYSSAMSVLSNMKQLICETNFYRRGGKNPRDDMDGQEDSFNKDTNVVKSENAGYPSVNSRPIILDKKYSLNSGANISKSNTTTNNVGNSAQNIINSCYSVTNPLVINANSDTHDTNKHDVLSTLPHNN", "assay": "PBM E-score (8-mer binding enrichment) (E-score (-0.5 to 0.5)); higher = stronger / more preferred TF binding", "settings": "protein concentration: 200 nM; construct: GST-full length", "method_in_brief": "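Yeast transcription factors carrying a GST tag, as full-length proteins or DNA-binding domains, were produced by PURExpress in vitro transcription/translation. About 100-200 nM protein was applied to universal all-10-mer Agilent arrays, double-stranded by primer extension on fresh or once-stripped slides. Bound protein was detected with fluorescent anti-GST, and scans were normalised with masliner. The Universal PBM Analysis Suite gave each ungapped eight-base word, pooled with its reverse complement, an E-score, a modified Wilcoxon-Mann-Whitney statistic.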", "values": [{"sequence": "CCGTACTC", "PBM E-score": -0.132}, {"sequence": "ATACGTCC", "PBM E-score": 0.369}, {"sequence": "ACCGACGG", "PBM E-score": -0.181}, {"sequence": "GCCACGTA", "PBM E-score": 0.421}, {"sequence": "CGCCAGGC", "PBM E-score": -0.227}, {"sequence": "CGCCCTGC", "PBM E-score": -0.236}, {"sequence": "ACACGTTC", "PBM E-score": 0.214}, {"sequence": "AACCGCAC", "PBM E-score": 0.0215}, {"sequence": "AACGTATG", "PBM E-score": 0.431}, {"sequence": "GTGACACA", "PBM E-score": 0.145}, {"sequence": "ACAAACCG", "PBM E-score": -0.0685}, {"sequence": "CCCTAGAG", "PBM E-score": -0.32}, {"sequence": "CCTCACTC", "PBM E-score": -0.0833}, {"sequence": "AGTCCGTA", "PBM E-score": -0.218}, {"sequence": "ATGTCGTG", "PBM E-score": 0.239}, {"sequence": "ACCTATCT", "PBM E-score": -0.0547}, {"sequence": "CCTACAAA", "PBM E-score": -0.0324}, {"sequence": "CGGTCATA", "PBM E-score": 0.0986}, {"sequence": "AAGAAAGG", "PBM E-score": 0.00665}, {"sequence": "GAGCCCTC", "PBM E-score": -0.351}, {"sequence": "AATACGAA", "PBM E-score": 0.324}, {"sequence": "GATATGAC", "PBM E-score": 0.326}, {"sequence": "AGGCACTA", "PBM E-score": -0.0926}, {"sequence": "AATTACAG", "PBM E-score": 0.113}, {"sequence": "CGCGTAAG", "PBM E-score": 0.352}, {"sequence": "ATAAGAGA", "PBM E-score": 0.0988}, {"sequence": "AGTCGTAA", "PBM E-score": 0.231}, {"sequence": "GGCTACAA", "PBM E-score": -0.0783}, {"sequence": "CGTACGGC", "PBM E-score": 0.251}, {"sequence": "CAATGACG", "PBM E-score": 0.486}, {"sequence": "GGTCACAA", "PBM E-score": -0.151}, {"sequence": "GAGGTTCC", "PBM E-score": -0.182}, {"sequence": "TCGAGTCA", "PBM E-score": -0.00474}, {"sequence": "GGTATTTA", "PBM E-score": 0.0513}, {"sequence": "ATCACGCG", "PBM E-score": 0.254}, {"sequence": "CCCCACGG", "PBM E-score": -0.22}, {"sequence": "CGAACGTA", "PBM E-score": 0.361}, {"sequence": "ACGTCGAG", "PBM E-score": 0.254}, {"sequence": "CGACGTCC", "PBM E-score": 0.169}, {"sequence": "GTTACGCA", "PBM E-score": 0.417}, {"sequence": "AAAGACGG", "PBM E-score": -0.111}, {"sequence": "ATGTATTG", "PBM E-score": 0.196}]}]}
